PubChem BioAssay (NCATS)
Inconclusive results are not listed. The source made the active and inactive calls. Unless noted, how the calls were made is not given here.

Legend:
[1] = qHTS profiling of the MIPE4 collection as inhibitors of Plasmodium falciparum (3D7) proliferation (AID 743344);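 further: scaled between DMSO vehicle wells and 0.29 µM artemisinin as full inhibition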; conditions: P. falciparum 3D7 in erythrocytes, SYBR Green DNA fluorescence, 72 h; at 28.5 µM unless noted
Method in brief: (§1)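 Parasite DNA was quantified by SYBR Green I fluorescence (ex 485, em 535 nm) after overnight lysis in saponin/Triton buffer at room temperature. Cultures at 0.3% parasitemia and 2.5% hematocrit were first exposed to compound for 72 h at 37 C; signals were normalised to artemisinin (0.29 uM) and vehicle wells.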

[2] = qHTS profiling of the MIPE4 collection as inhibitors of Plasmodium falciparum (DD2) proliferation (AID 743345); conditions: P. falciparum Dd2 in erythrocytes, SYBR Green DNA, 72 h; at 28.5 µM unless noted
Method in brief: as §1

[3] = qHTS profiling of the MIPE4 collection as inhibitors of Plasmodium falciparum (DD2) proliferation (Rep 2) (AID 743346); conditions: P. falciparum Dd2 in erythrocytes, SYBR Green DNA, 72 h; at 28.5 µM unless noted
Method in brief: as §1

[4] = qHTS profiling of the MIPE4 collection as inhibitors of Plasmodium falciparum (HB3) proliferation (AID 743347);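 further: plate controls were DMSO vehicle wells for no effect and artemisinin wells for full effect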; conditions: P. falciparum HB3 in erythrocytes, SYBR Green DNA, 72 h; at 28.5 µM unless noted
Method in brief: as §1

[5] = High-throughput drug toxicity screening in the BPDCN cell line Gen2.2 (AID 1224824); conditions: Gen2.2 BPDCN cells; at 45.8 µM (top of the series) unless noted;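 further: cells exposed to compounds for 48 h before reading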
Method in brief: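 CellTiter-Glo luminescence read after 48 h compound exposure at 37 C defines viability; percent activity set with DMSO as 100% and bortezomib (9.2 uM final) as 0%. 500 exponentially growing cells per well, RPMI plus 10% FBS.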

[6] = High-throughput drug toxicity screening in the BPDCN cell line Cal-1 (AID 1224825); conditions: Cal-1 BPDCN cell viability, qHTS; at 45.8 µM (top of the series) unless noted
Method in brief: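 CellTiter-Glo luminescence after 48 h compound exposure; percent activity scaled with DMSO as 100% and bortezomib (9.2 uM final) as 0%. Cal-1 cells seeded at 500/well in RPMI, 10% FBS, no phenol red.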

[7] = qHTS assay for measurement of the activity of small molecule inhibitors on Zika virus induced Caspase-3 activity in human iPSC derived neural progenitor cells (hNPCs) (AID 1224857; active means well fitted inhibition curve with a large enough effect; further: % of control where 0% means no effect; nearly all actives have a fitted effect of over 65% in size)
Method in brief: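 Quantitative HTS format: human iPSC neural progenitors, 1 h compound pretreatment, ZIKV 2 FFU/cell for 6 h at 37 C. Percent inhibition derived from luminescent caspase-3/7 signal between uninfected and infected controls.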

[8] = qHTS assay for measurement of the activity of small molecule inhibitors on Zika virus induced Caspase-3 activity in human astrocytoma cells (AID 1224859; active means well fitted inhibition curve with a large enough effect;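 further: plate controls were ZIKV-infected untreated cells for no effect and uninfected cells for full effect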)
Method in brief: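 Readout is luminescence from Caspase-Glo 3/7 added after a 6 h ZIKV infection (2 FFU/cell) of compound-pretreated (1 h) SNB-19 cells; data expressed as % inhibition versus uninfected and infected wells.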

Question: Which parasite growth, % of DMSO control [1] does the source give for `Cc1c(NC(=O)OC[C@@H]2COCCN2)cn2ncnc(Nc3ccc4c(cnn4Cc4cccc(F)c4)c3)c12` here?
Answer: The parasite growth, % of DMSO control was 5.88%.

Question: What about the parasite growth remaining, % of DMSO control (lower = more inhibition) [2] of the same compound?
Answer: The parasite growth remaining, % of DMSO control (lower = more inhibition) was 11%.

Question: What about the parasite growth, % of control (lower = inhibition) [3] of the same compound?
Answer: The parasite growth, % of control (lower = inhibition) was 24.7%.

Question: What about the growth, % of control [4] of the same compound?
Answer: The growth, % of control was 11.2%.

Question: And the cell viability, % of control (lower = more cytotoxic) [5]?
Answer: The cell viability, % of control (lower = more cytotoxic) was 285%.

Question: What about the viability (% of control) [6] of the same compound?
Answer: The viability (% of control) was 13.9%.

Question: What about the Potency [7] of the same compound?
Answer: Its Potency is “inactive”.

Question: And the Potency [8]?
Answer: The Potency was “inactive”.

Question: With `Cn1c2ccccc2c2c3c(c4c5ccccc5n(CCC#N)c4c21)CNC3=O` as the compound, how does the parasite growth, % of DMSO control [1] read?
Answer: The parasite growth, % of DMSO control was 16%.

Question: What about the parasite growth remaining, % of DMSO control (lower = more inhibition) [2] of the same compound?
Answer: Its parasite growth remaining, % of DMSO control (lower = more inhibition) is 7.7%.

Question: What about the parasite growth, % of control (lower = inhibition) [3] of the same compound?
Answer: The parasite growth, % of control (lower = inhibition) was 30.7%.

Question: And the growth, % of control [4]?
Answer: The growth, % of control was 54.6%.

Question: And the cell viability, % of control (lower = more cytotoxic) [5]?
Answer: The cell viability, % of control (lower = more cytotoxic) was 12.7%.

Question: And the viability (% of control) [6]?
Answer: Its viability (% of control) is 15.7%.

Question: What about the Potency [7] of the same compound?
Answer: Its Potency is “inactive”.

Question: And the Potency [8]?
Answer: Its Potency is “inactive”.

Question: Which parasite growth, % of DMSO control [1] does the source give for `Cn1cc(-c2ccncc2)c(-c2ccc(OCc3ccc4ccccc4n3)cc2)n1` here?
Answer: Its parasite growth, % of DMSO control is 83.3%.

Question: What about the parasite growth remaining, % of DMSO control (lower = more inhibition) [2] of the same compound?
Answer: Its parasite growth remaining, % of DMSO control (lower = more inhibition) is 98.3%.

Question: What about the parasite growth, % of control (lower = inhibition) [3] of the same compound?
Answer: Its parasite growth, % of control (lower = inhibition) is 82.2%.

Question: What about the growth, % of control [4] of the same compound?
Answer: Its growth, % of control is 65.2%.

Question: What about the cell viability, % of control (lower = more cytotoxic) [5] of the same compound?
Answer: Its cell viability, % of control (lower = more cytotoxic) is 56.4%.

Question: What about the viability (% of control) [6] of the same compound?
Answer: Its viability (% of control) is 38.2%.

Question: And the Potency [7]?
Answer: Its Potency is “inactive”.

Question: And the Potency [8]?
Answer: Its Potency is “inactive”.

Question: Which results are given for `COc1ccc(F)c(F)c1C(=O)c1cnc(NC2CCN(S(C)(=O)=O)CC2)nc1N`?
Answer: parasite growth, % of DMSO control [1]: 27.7%; parasite growth remaining, % of DMSO control (lower = more inhibition) [2]: 60.1%; parasite growth, % of control (lower = inhibition) [3]: 26%; growth, % of control [4]: 37.7%; cell viability, % of control (lower = more cytotoxic) [5]: 2.27%; viability (% of control) [6]: 2%; Potency [7]: inactive; Potency [8]: inactive

Question: Which parasite growth, % of DMSO control [1] does the source give for `CNC(=O)c1ccc(-c2cnc3ncc(Cc4ccc5ncccc5c4)n3n2)cc1F` here?
Answer: The parasite growth, % of DMSO control was 19.3%.

Question: And the parasite growth remaining, % of DMSO control (lower = more inhibition) [2]?
Answer: Its parasite growth remaining, % of DMSO control (lower = more inhibition) is 41.8%.

Question: What about the parasite growth, % of control (lower = inhibition) [3] of the same compound?
Answer: The parasite growth, % of control (lower = inhibition) was 37.1%.

Question: What about the growth, % of control [4] of the same compound?
Answer: Its growth, % of control is 10.4%.

Question: What about the cell viability, % of control (lower = more cytotoxic) [5] of the same compound?
Answer: Its cell viability, % of control (lower = more cytotoxic) is 48.9%.

Question: What about the viability (% of control) [6] of the same compound?
Answer: The viability (% of control) was 92.3%.

Question: And the Potency [7]?
Answer: Its Potency is “inactive”.

Question: And the Potency [8]?
Answer: The Potency was “inactive”.

Question: With `CC(C)(C)NC(=O)[C@H]1CN(Cc2cccnc2)CCN1C[C@@H](O)C[C@@H](Cc1ccccc1)C(=O)N[C@H]1c2ccccc2C[C@H]1O` as the compound, how does the parasite growth, % of DMSO control [1] read?
Answer: Its parasite growth, % of DMSO control is 19.6%.

Question: What about the parasite growth remaining, % of DMSO control (lower = more inhibition) [2] of the same compound?
Answer: The parasite growth remaining, % of DMSO control (lower = more inhibition) was 42.6%.

Question: And the parasite growth, % of control (lower = inhibition) [3]?
Answer: The parasite growth, % of control (lower = inhibition) was 27.8%.

Question: And the growth, % of control [4]?
Answer: Its growth, % of control is 7.39%.

Question: What about the cell viability, % of control (lower = more cytotoxic) [5] of the same compound?
Answer: Its cell viability, % of control (lower = more cytotoxic) is 129%.

Question: What about the viability (% of control) [6] of the same compound?
Answer: Its viability (% of control) is 85.6%.

Question: And the Potency [7]?
Answer: Its Potency is “inactive”.

Question: What about the Potency [8] of the same compound?
Answer: Its Potency is “inactive”.

Question: Which results are given for `CCc1c2c(nc3ccc(O)cc13)-c1cc3c(c(=O)n1C2)COC(=O)[C@]3(O)CC`?
Answer: parasite growth, % of DMSO control [1]: 13.6%; parasite growth remaining, % of DMSO control (lower = more inhibition) [2]: 12.1%; parasite growth, % of control (lower = inhibition) [3]: 19.1%; growth, % of control [4]: 11.3%; cell viability, % of control (lower = more cytotoxic) [5]: 6.79%; viability (% of control) [6]: 5.47%; Potency [7]: inactive; Potency [8]: inactive

Question: Which results are given for `Nc1ncnc2c1c(-c1cccc(OCc3ccccc3)c1)cn2C1CC(CN2CCCC2)C1` (stereo not drawn)?
Answer: parasite growth, % of DMSO control [1]: 5.35%; parasite growth remaining, % of DMSO control (lower = more inhibition) [2]: 7.32%; parasite growth, % of control (lower = inhibition) [3]: 9.07%; growth, % of control [4]: 8.63%; cell viability, % of control (lower = more cytotoxic) [5]: 5.16%; viability (% of control) [6]: 1.43%; Potency [7]: inactive; Potency [8]: inactive

Question: Which parasite growth, % of DMSO control [1] does the source give for `CC(C)Nc1cc(C(F)(F)F)cc2nc(NC(=O)c3cccnc3)nn12` here?
Answer: Its parasite growth, % of DMSO control is 78.6%.

Question: What about the parasite growth remaining, % of DMSO control (lower = more inhibition) [2] of the same compound?
Answer: Its parasite growth remaining, % of DMSO control (lower = more inhibition) is 97.3%.

Question: What about the parasite growth, % of control (lower = inhibition) [3] of the same compound?
Answer: Its parasite growth, % of control (lower = inhibition) is 92.3%.

Question: What about the growth, % of control [4] of the same compound?
Answer: The growth, % of control was 93.5%.

Question: And the cell viability, % of control (lower = more cytotoxic) [5]?
Answer: The cell viability, % of control (lower = more cytotoxic) was 80.4%.

Question: And the viability (% of control) [6]?
Answer: Its viability (% of control) is 120%.

Question: What about the Potency [7] of the same compound?
Answer: The Potency was “inactive”.

Question: What about the Potency [8] of the same compound?
Answer: Its Potency is “inactive”.

Question: With `NCC(=O)Nc1ccc(-n2nc(C(F)(F)F)cc2-c2ccc3c(ccc4ccccc43)c2)cc1` as the compound, how does the parasite growth, % of DMSO control [1] read?
Answer: Its parasite growth, % of DMSO control is 5.62%.

Question: What about the parasite growth remaining, % of DMSO control (lower = more inhibition) [2] of the same compound?
Answer: Its parasite growth remaining, % of DMSO control (lower = more inhibition) is 8.46%.

Question: And the parasite growth, % of control (lower = inhibition) [3]?
Answer: The parasite growth, % of control (lower = inhibition) was 12.2%.

Question: And the growth, % of control [4]?
Answer: The growth, % of control was 4.19%.

Question: What about the cell viability, % of control (lower = more cytotoxic) [5] of the same compound?
Answer: Its cell viability, % of control (lower = more cytotoxic) is 1.18%.

Question: And the viability (% of control) [6]?
Answer: Its viability (% of control) is 0.933%.

Question: What about the Potency [7] of the same compound?
Answer: Its Potency is “inactive”.

Question: What about the Potency [8] of the same compound?
Answer: Its Potency is “inactive”.

Question: Which results are given for `Clc1cccc(-c2nnnn2Cc2cccnc2)c1Cl`?
Answer: parasite growth, % of DMSO control [1]: 72.2%; parasite growth remaining, % of DMSO control (lower = more inhibition) [2]: 95.6%; parasite growth, % of control (lower = inhibition) [3]: 84.8%; growth, % of control [4]: 86.1%; cell viability, % of control (lower = more cytotoxic) [5]: 164%; viability (% of control) [6]: 95.3%; Potency [7]: inactive; Potency [8]: inactive
